NRP1-CendR mod: modulators of CendR peptide binding to NRP-1, primary screen, biochemical, fluorescence polarization, uHTS; Neuropilin-1 (Homo sapiens), O14786; actives 0.85% (n = 360,000); AID 602438, 2012; FAM-RPARPAR peptide binding to NRP-1; inhibition, % at 25 µM;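 active = inhibition or corrected inhibition above about 18%, plus a signal ratio from 0.5 to 1.5, limit read from the data, passing the limit was not always enough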
Target sequence (O14786 whole entry, looked up): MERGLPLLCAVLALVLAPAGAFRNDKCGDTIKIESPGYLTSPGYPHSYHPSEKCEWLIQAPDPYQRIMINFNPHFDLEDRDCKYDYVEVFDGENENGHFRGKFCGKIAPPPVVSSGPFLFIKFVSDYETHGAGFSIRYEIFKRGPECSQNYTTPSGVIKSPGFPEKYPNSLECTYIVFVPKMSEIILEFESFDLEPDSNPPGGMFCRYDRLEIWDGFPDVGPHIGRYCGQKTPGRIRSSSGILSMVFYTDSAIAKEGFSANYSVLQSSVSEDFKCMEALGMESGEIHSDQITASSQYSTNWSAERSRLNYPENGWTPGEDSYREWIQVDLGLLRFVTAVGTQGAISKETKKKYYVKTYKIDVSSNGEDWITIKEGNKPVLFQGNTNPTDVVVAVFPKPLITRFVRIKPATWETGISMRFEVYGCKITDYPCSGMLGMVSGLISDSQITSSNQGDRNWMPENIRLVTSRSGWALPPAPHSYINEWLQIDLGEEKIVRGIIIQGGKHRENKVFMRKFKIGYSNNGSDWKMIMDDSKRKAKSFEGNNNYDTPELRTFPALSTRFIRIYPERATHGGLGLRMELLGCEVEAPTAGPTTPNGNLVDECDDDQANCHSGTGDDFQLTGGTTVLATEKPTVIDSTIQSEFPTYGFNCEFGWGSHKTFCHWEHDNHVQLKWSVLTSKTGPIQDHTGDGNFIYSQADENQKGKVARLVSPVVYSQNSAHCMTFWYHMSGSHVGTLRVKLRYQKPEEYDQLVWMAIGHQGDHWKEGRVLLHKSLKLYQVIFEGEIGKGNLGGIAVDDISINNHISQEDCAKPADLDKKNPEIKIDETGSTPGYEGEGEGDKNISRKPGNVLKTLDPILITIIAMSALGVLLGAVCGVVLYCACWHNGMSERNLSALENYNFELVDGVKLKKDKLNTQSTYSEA
F508del corr: F508del CFTR correction, initial screen, CFBE line, single point | activity (quench increase), % at 7.58 µM | actives 0.36% (n = 350,000) | CFBE cells, YFP halide quenching; stimulated with forskolin plus potentiator P3; % fluorescence drop versus neutral controls;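 active = mean added fluorescence quench of at least 8% versus neutral control, with both replicates also reaching 8%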;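 note: cells transiently co-express mutant CFTR-F508del with the halide-sensitive YFP; corrector assay measuring rescue of mutant channel to the surface after 24 h compound exposure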
MPTP inh: mitochondrial permeability transition pore inhibitors, primary screen, biochemical, isolated mouse mitochondria, absorbance | Ca2+ swelling absorbance, 30 min | inhibition, % at 10 µM | actives 1.4% (n = 360,000) | AID 602449, 2012;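 active = inhibition of 50% or more, scaled per plate between neutral and stimulator controls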
SKN-1 inh: suppressors of acrylamide-induced Pgst-4::GFP reporter in worms, primary screen, SKN-1 inhibitor project, whole organism, uHTS, GFP/RFP fluorescence ratio, strain VP596; inhibition, % at 21.8 µM; C. elegans VP596 Pgst-4::GFP/RFP ratio, 24 h; actives 0.49% (n = 360,000); AID 624304, 2012;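 active = interference check ratio from 0.5 to 1.5 plus GFP to RFP signal ratio inhibition reaching or exceeding a fixed threshold, cut at about 30% in these data, passing the limit was not always enough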
ATG4B inhibitor: ATG4B protease inhibitors, primary screen, biochemical, fluorescence, uHTS; ATG4B cleavage of LC3-PLA2, NBD-HPC fluorescence, 1 h; actives 0.51% (n = 340,000); Cysteine protease ATG4B (Homo sapiens), Q9Y4P1; AID 504462, 2011; inhibition, % at 8.33 µM; in the data active = inhibition above about 40%
ATG4B conf: ATG4B protease inhibitors, retest, confirmation, biochemical, fluorescence, single concentration; actives 92% (n = 320); ATG4B protease fluorescent substrate cleavage assay; shares compounds with ATG4B inhibitor; inhibition, % at 8.33 µM; in the data active = inhibition above about 39%
PLA2 ctr: PLA2 enzyme inhibition, counter-screen for ATG4B inhibitor project, biochemical, single concentration, uHTS hits | shares compounds with ATG4B inhibitor | purified PLA2, NBD-C6-HPC fluorescence, 45 min | inhibition, % at 8.33 µM | actives 66% (n = 1,600) | AID 588402, 2011; in the data active = inhibition above about 50%
Hits are given with their value; . = inactive; / = not tested or not shown. The list is not random: actives were taken first. Their share in the collection is about 2.7%.

SMILES | NRP1-CendR mod | F508del corr | MPTP inh | SKN-1 inh | ATG4B inhibitor | PLA2 ctr | others
C=CC[C@]12N=C(c3ccc(OCCCO)cc3)O[C@H]1c1ccccc1CN(C(=O)c1ccccc1)C2=O | / | . | / | / | / | /
C[C@H](CO)N1C[C@H](C)[C@H](CN(C)C(=O)CCC(F)(F)F)OCCCC[C@H](C)Oc2ccc(NC(=O)c3ccccc3)cc2C1=O | / | . | / | / | / | /
O=C1/C(=C/c2c[nH]c3ccccc23)CCC/C1=C\c1c[nH]c2ccccc12 | . | / | . | . | 75 | 75
CCCCCCCCCCC[N+](C)(C)CC/C=C1/c2ccccc2Sc2ccc(Cl)cc21 | . | / | . | . | 47 | 52
O=C(CSCc1cccc(Cl)c1)Nc1ccccc1-c1ccccc1 | . | / | . | . | 47 | 51
COc1ccc2c(c1)CC/C(=C/c1ccccn1)C2=O | . | . | . | . | . | /
CO[C@@H]1CN(C)C(=O)c2cc(NC(=O)c3cnccn3)ccc2OC[C@H](C)N(C(=O)C2CC2)C[C@@H]1C | / | . | / | / | / | /
N#Cc1c(NC(=O)C2CC(c3c(F)cccc3Cl)=NO2)sc2c1CCC2 (stereo not drawn) | . | / | . | . | 59 | 53
COc1ccc(/C=C2\SC(=S)N(CCC(=O)N3CCCCC3)C2=O)cc1 | . | . | . | . | . | /
CCN1CCN(c2c(Cl)cccc2NC(=O)c2ccc3c(c2)OCCO3)CC1 | . | / | . | . | 65 | 67
COc1cccc(CNC(=S)Nc2cccc(Cl)c2C)c1 | . | . | . | . | 54 | 65
Cc1cc(N/N=C/c2ccccc2F)nc(NCc2ccccc2)n1 | . | . | . | . | 59 | 79
Cc1cc2c(=Cc3ccc(N(C)C)cc3)c3ccccc3n2[n+]1C | . | . | . | . | . | /
CCCc1cn(CC[C@@H]2CC[C@@H](NC(=O)C3CCOCC3)[C@H](CO)O2)nn1 | / | . | / | / | / | /
CCOC(=O)N1CCN(C(=O)c2cc(COc3ccc4ncccc4c3)on2)CC1 | . | . | . | . | . | /
O=C(NCCCN1CCN(c2ccccc2F)CC1)Nc1ccc(F)cc1 | . | / | . | . | . | /
S=c1[nH]nc(-c2cc(-c3ccco3)[nH]n2)n1-c1ccccc1Cl | . | / | . | . | 50 | .
Cc1ccccc1-c1ccc2c(c1)O[C@H](CN(C)C)[C@@H](C)CN([C@@H](C)CO)S2(=O)=O | / | . | / | / | / | /
C[C@@H]1CN([C@@H](C)CO)C(=O)Cc2cc(NC(=O)CCC(F)(F)F)ccc2O[C@H]1CN(C)Cc1ccc(C(=O)O)cc1 | / | . | / | / | / | /
C/C=C/c1ccc([C@H]2[C@H]3CN(S(=O)(=O)c4ccccc4)CC(=O)N3[C@H]2CO)cc1 | / | . | / | / | / | /
COC(=O)c1c(NC(=O)C2Cc3ccccc3C(=O)O2)sc2c1CCCC2 (stereo not drawn) | . | . | . | . | 49 | . | ATG4B conf=83
COc1cc(/C=C2\SC(=Nc3ccccc3)N(CCc3c[nH]c4ccccc34)C2=O)ccc1OC(C)C(=O)O (stereo not drawn) | . | / | . | . | 46 | . | ATG4B conf=51
O=C(O)c1ccc(-c2ccc(/C=c3/sc4nc5ccccc5n4c3=O)o2)cc1Cl | . | . | . | . | 50 | . | ATG4B conf=82
CCCN1[C@@H]2Cn3c(ccc(-c4ccc(OC)cc4)c3=O)[C@H]1[C@@H](C(=O)NCC)[C@@H]2CO | / | . | / | / | / | /
Cc1cccc(N2CCN(C(=O)C3CCN(c4ncnc5c4nc4n5CCCCC4)CC3)CC2C)c1 (stereo not drawn) | . | . | . | . | 47 | . | ATG4B conf=63
SMILES | NRP1-CendR mod | F508del corr | MPTP inh | SKN-1 inh | ATG4B inhibitor | PLA2 ctr | others
Nc1c(C(=O)Nc2ccccc2F)sc2nc(Cc3ccccc3)cc(C(F)(F)F)c12 | . | . | . | . | 66 | .
COc1ccc(-c2ccc3c(c2)[C@@H]2[C@@H](CCN2S(=O)(=O)c2ccccc2C)[C@@H](CO)N3C)cc1 | / | . | / | / | / | /
NC(=O)CSc1nc2ccc([N+](=O)[O-])cc2[nH]1 | . | . | . | . | 42 | . | ATG4B conf=69
O=C(O)c1cccc(CSc2nc(-c3ccc(Cl)cc3)cc(C(F)(F)F)n2)c1 | . | / | . | . | 52 | . | ATG4B conf=62
CCC(CC)C(=O)Oc1c(Sc2ccccc2[N+](=O)[O-])c(C)nn1C(C)(C)C | . | / | . | . | . | /
COC(=O)c1cccc(NC(=S)Nc2cccc(Cl)c2C)c1 | . | . | . | . | 58 | 56
CCC1=NN2C(=N)/C(=C\c3cccn3-c3c(C)cccc3C)C(=O)N=C2S1 | . | . | . | . | 84 | 87
COC(=O)C[C@H]1CC[C@H]2[C@@H](COc3ccc(NC(=O)c4ccccc4F)cc3C(=O)N2C)O1 | / | . | / | / | / | /
CN(C)CC(=O)N[C@@H]1CC[C@@H](CCNC(=O)C2CC2)O[C@H]1CO | / | . | / | / | / | /
Cc1ccc(C)c(N2CCN(C(c3ccccc3)c3nnnn3C(C)(C)C)CC2)c1 (stereo not drawn) | . | . | . | . | / | /
Cc1ccc(OCc2cc(C(=O)NCc3cc(F)ccc3C)no2)cn1 | . | . | . | . | 50 | 54
COc1ccc(N=C2S/C(=C\c3ccc(OC(C)C(=O)O)c(OC)c3)C(=O)N2CCc2c[nH]c3ccccc23)cc1 (stereo not drawn) | . | . | . | . | 58 | 65
Cc1cc(N/N=C/c2cccc(Cl)c2)nc(NCc2ccccc2)n1 | . | / | . | . | 76 | 84
CCCOc1cccc(C(=O)N/N=C/c2coc3ccccc3c2=O)c1 | . | . | . | . | 43 | 74
Cc1c(Cl)cccc1NC(=S)NCc1cccs1 | . | / | . | . | 57 | 69
COc1ccc(S(=O)(=O)N(C)C[C@H]2OCCCC[C@@H](C)Oc3ccc(NC(=O)NC(C)C)cc3C(=O)N([C@H](C)CO)C[C@@H]2C)cc1 | / | . | / | / | / | /
O=C(C[C@H]1C[C@@H]2c3cc(NC(=O)C4CCC4)ccc3O[C@@H]2[C@@H](CO)O1)NCc1ccccn1 | / | . | / | / | / | /
CCC1=NN2C(=N)/C(=C\c3cccn3-c3ccc(C)cc3C)C(=O)N=C2S1 | . | . | . | . | . | /
CO[C@@H]1CN(C)C(=O)c2ccc(NC(=O)NC(C)C)cc2OC[C@H](C)N(Cc2cncnc2)C[C@@H]1C | / | . | / | / | / | /
NC(=O)c1sc2nc3c(c(-c4ccc(Cl)cc4)c2c1N)CCCC3 | . | / | . | . | 49 | 66
O=C(CSc1nnc(COc2ccc(Cl)cc2)n1Cc1ccco1)c1ccccc1F | . | / | . | . | 44 | . | ATG4B conf=57
Cc1ccc(SCC(=O)Nc2cccc(-c3nnc(-c4ccco4)o3)c2)cc1 | . | / | . | . | . | /
Cc1c(CCC(=O)O)c(=O)n2c([nH]c3ccccc32)c1C#N | . | / | . | . | . | /
O=C(Nc1cccc(Cl)c1N1CCCC1)c1ccco1 | . | . | . | . | 63 | 68
Cc1ccc(NC(=O)C2CCN(c3ncnc4c3nc3n4CCCCC3)CC2)cc1Cl | . | . | . | . | 60 | 69
